Assay outcomes deposited in PubChem by National Center for Advancing Translational Sciences (NCATS).
The list is not random: actives were taken first. Their share in the collection is about 7.3%.
NPC1 promoter act – activates the NPC1 promoter; Huh7 NPC1 promoter luciferase reporter, 24 h; Potency, µM (doses to about 9.22 µM), hits mostly activators; hit rate 2.4% among 320,000; AID 485313; also: nearly all actives have a fitted effect of over 60% in size
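NPC1 promoter–luciferase Huh7 cells; 24 h compound; luminescence.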
Luc counter – counter-screen: inhibitors of Kinase-Glo firefly luciferase | Q27757 | Kinase-Glo luciferase, ATP luminescence, 8 min | Potency, µM (top dose mostly 38.3 µM), usual class: inhibitors | hit rate 0.28% among 200,000 | AID 1379; also: nearly all actives have a fitted effect of over 60% in size
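Compounds were added to a substrate mix at pH 7.2 (50 mM imidazole, 10 uM ATP, within the enzyme's linear range), followed by Kinase-Glo detection reagent; luminescence was measured after 8 minutes at ambient temperature.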
FLuc modulator – firefly luciferase modulation, counter-screen for miR-21 project | P08659 | Potency, µM (doses to about 57.5 µM), hits mostly inhibitors | AID 588342 | hit rate 6.9% among 360,000 | purified FLuc, Km substrates, luminescence inhibition; also: nearly all actives have a fitted effect of over 55% in size
Target sequence (P08659 whole entry, looked up): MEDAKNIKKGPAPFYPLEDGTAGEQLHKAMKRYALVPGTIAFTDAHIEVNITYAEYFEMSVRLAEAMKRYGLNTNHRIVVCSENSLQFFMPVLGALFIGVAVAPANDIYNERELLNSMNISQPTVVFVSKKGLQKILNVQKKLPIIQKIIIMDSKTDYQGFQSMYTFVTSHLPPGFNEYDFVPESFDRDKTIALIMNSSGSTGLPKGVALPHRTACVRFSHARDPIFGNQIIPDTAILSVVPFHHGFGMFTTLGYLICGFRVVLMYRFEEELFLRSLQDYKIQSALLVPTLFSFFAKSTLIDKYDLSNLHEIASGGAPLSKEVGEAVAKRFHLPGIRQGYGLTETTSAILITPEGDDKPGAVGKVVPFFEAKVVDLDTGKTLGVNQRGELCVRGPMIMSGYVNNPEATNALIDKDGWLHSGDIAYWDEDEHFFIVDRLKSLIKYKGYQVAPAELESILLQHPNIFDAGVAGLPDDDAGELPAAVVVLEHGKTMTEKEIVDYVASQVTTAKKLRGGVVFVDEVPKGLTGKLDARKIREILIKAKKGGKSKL
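Purified P. pyralis luciferase (10nM final) with 10uM D-luciferin and 10uM ATP (Km levels) in 50mM Tris acetate pH 7.5, 10mM Mg acetate, 0.01% Tween-20, 0.05% BSA; qHTS 6-point titration, ~60 µM downward; luminescence read.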
Rab9 promoter act – activators of Rab9 promoter | Potency, µM (doses to about 9.22 µM), hits mostly activators | Huh7 Rab9 promoter-luciferase reporter, luminescence, 24 h | hit rate 2.8% among 320,000; also: nearly all actives have a fitted effect of over 60% in size
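Huh7 cells stably carrying Rab9 promoter–luciferase reporter, plated 1500 cells/well, compound added after 2 h and incubated 24 h at 37 °C; luciferase luminescence then read after 10 min with detection reagent.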
SMN2 splice up – increases expression of the SMN2 splice variant; Potency, µM (doses to about 46.1 µM), usual class: activators; HEK293 SMN2-luciferase splicing reporter, luminescence, 30-36 h; hit rate 2.8% among 210,000; also: nearly all actives have a fitted effect of over 55% in size
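qHTS luciferase splicing reporter: luminescence rises when SMN2 exon 7 is included in transfected HEK293 cells. Compound exposure lasted 30-36 h at 37C, with 4.5 mM final sodium butyrate as control, followed by a ONE-Glo read.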
Large screens that a line does not name were inactive. Calls follow the shape of the dose curve; as a rule, active = well fitted curve in the direction sought with a large enough effect; inconclusive = small, poorly fitted or top-dose-only effect, or another doubt; inactive = no such curve, though single readings can be large; an effect the other way counts as inactive or inconclusive.

CC1CCCN(C2=NC(=O)/C(=C/c3cn(-c4ccccc4)nc3-c3cccc(S(=O)(=O)N(C)C)c3)S2)C1 (configuration not stated)	FLuc modulator inconclusive
O=C(Cn1nnc(-c2ccccc2F)n1)N1CCCCC1	NPC1 promoter act 3.2µM, FLuc modulator inconclusive, Rab9 promoter act 2.5µM (no result: Luc counter, SMN2 splice up)
CCCCC/C=C\C/C=C\C/C=C\C/C=C\CCCCCC(=O)NCC(=O)O	none (no result: NPC1 promoter act, FLuc modulator, Rab9 promoter act)
C=CCN(C(=O)c1oc2c(Cl)cc(C)cc2c1C)C1CCS(=O)(=O)C1 (configuration not stated)	NPC1 promoter act 3.5µM, FLuc modulator 11µM, Rab9 promoter act 3.5µM (no result: Luc counter, SMN2 splice up)
O=C(COC(=O)c1cccc([N+](=O)[O-])c1)c1ccc2c(c1)OCO2	NPC1 promoter act 3.5µM, FLuc modulator 2.7µM, Rab9 promoter act 2.5µM (no result: Luc counter, SMN2 splice up)
COc1ccc(OC(=O)c2cc3ccccc3o2)cc1	FLuc modulator 0.54µM
CCCOc1ccc(-c2nnn(CC(=O)N3CCCCC3)n2)cc1	FLuc modulator 17µM (no result: Luc counter, SMN2 splice up)
CCS(=O)(=O)c1nc(S(=O)(=O)c2ccc(C)cc2)c(NCCCOC)s1	none (no result: NPC1 promoter act, Luc counter, Rab9 promoter act)
CC(=O)Nc1ccc(N/C=C/C(=O)c2ccco2)cc1	NPC1 promoter act 3.2µM, Luc counter inconclusive, FLuc modulator 11µM, Rab9 promoter act 1.6µM, SMN2 splice up 28µM
Cc1ccc(C)c(N2CCN(C(=O)Nc3cn(CC(C)C)c(=O)c4ccccc34)CC2)c1	none (no result: NPC1 promoter act, Luc counter, Rab9 promoter act, SMN2 splice up)
Cc1ccc(C)c(NC(=O)CN(Cc2ccccc2)S(=O)(=O)c2ccc3nc(C)sc3c2)c1	none (no result: NPC1 promoter act, Luc counter, Rab9 promoter act, SMN2 splice up)
CCCCn1c(CCNC(=O)c2cccs2)nc2ccccc21	NPC1 promoter act 3.55µM
Cn1c(O)c(N=NC(=O)c2cc(-c3cccs3)nc3ccccc23)c2ccccc21	FLuc modulator 2.7µM
CCn1c(/C=C/c2ccc(O)c(O)c2)nc2ccccc2c1=O	none (no result: Luc counter, SMN2 splice up)
Cc1cc2ccccn2c1C(=O)c1ccc(Cl)cc1	FLuc modulator inconclusive
Nc1nonc1C(=O)N/N=C/c1cccc([N+](=O)[O-])c1	FLuc modulator 12µM
CC1(C)Cc2nc3sc4c(N(CCO)CCO)nnnc4c3cc2CO1	FLuc modulator inconclusive
CCCCOc1ccc(CSCCN)cc1Cl	FLuc modulator 12µM (no result: Luc counter, SMN2 splice up)
COc1ccc(-c2noc(CSc3nc(N)cc(=O)[nH]3)n2)cc1OC	none (no result: NPC1 promoter act, Luc counter, Rab9 promoter act, SMN2 splice up)
COc1ccc(S(=O)(=O)c2cnc(SCC(=O)Nc3cc(F)ccc3C)[nH]c2=O)cc1Cl	FLuc modulator 9.5µM (no result: NPC1 promoter act, Luc counter, Rab9 promoter act)
O=C(NCCc1ccc(F)cc1)c1cccs1	NPC1 promoter act 2.82µM, FLuc modulator 12µM, Rab9 promoter act 2.51µM, SMN2 splice up 15.8µM
CN(C)c1ccc(/C=N/NC(=O)c2nonc2N)cc1[N+](=O)[O-]	FLuc modulator 12µM (no result: SMN2 splice up)
CCOc1ccc(CCNC(=O)c2nn(C)c3c2CSc2ccc(C)cc2-3)cc1OCC	none (no result: NPC1 promoter act, Luc counter, Rab9 promoter act, SMN2 splice up)
Cc1cc(OCc2cc(C(=O)N(C)Cc3ccccn3)no2)cc(C)c1Cl	NPC1 promoter act 4µM, FLuc modulator 12µM, Rab9 promoter act 4µM (no result: Luc counter, SMN2 splice up)
O=C(N/N=C/c1ccc[nH]1)c1cc(-c2cccs2)nc2ccccc12	FLuc modulator 15µM
CCOC(=O)c1cnc2cc(-c3ccc(OCC)cc3)nn2c1-c1ccccc1	none (no result: NPC1 promoter act, Luc counter, Rab9 promoter act, SMN2 splice up)
COc1cccc(-c2nnn(CC(=O)O)n2)c1	none
Cc1cc(=O)n2[nH]c(SCc3ccccc3)nc2n1	FLuc modulator inconclusive
Cc1ccc(NC(=O)Cn2c(=O)c(C)nc3ccccc32)cc1	none
CNC(=O)C1CCN(Cc2cc3ccccc3n2Cc2cccc(C)c2)CC1	none (no result: NPC1 promoter act, Luc counter, Rab9 promoter act, SMN2 splice up)
Cc1ccc2nc(-c3c[nH]c4ccccc34)c(Nc3ccccc3)n2c1	SMN2 splice up 11µM (no result: NPC1 promoter act, Luc counter, Rab9 promoter act)
COc1ccc(C(=O)NCCC2=CCCCC2)cc1OC	FLuc modulator inconclusive, Rab9 promoter act inconclusive
Cc1nc2nc(-c3ccccc3)cc(=O)n2[nH]1	FLuc modulator 7.57µM, SMN2 splice up inconclusive
CCOC(=O)c1sc(NC(=O)Nc2ccccc2)cc1C	NPC1 promoter act 1.3µM, FLuc modulator 0.48µM, Rab9 promoter act 0.71µM, SMN2 splice up 3.2µM
Cc1ccc(N2CC(NC(=O)c3ccc(Br)o3)CC2=O)cc1C (configuration not stated)	none (no result: NPC1 promoter act, Luc counter, Rab9 promoter act, SMN2 splice up)
Cc1ccc(NC(=O)c2ccc(OC(=O)c3cc4ccccc4o3)cc2)cc1	NPC1 promoter act 3.5µM, Rab9 promoter act 2µM, SMN2 splice up 10µM
CCN1CCC2(CCN(C(=O)c3cc(COc4cc(C)ccc4C)on3)C2)C1 (configuration not stated)	none (no result: Luc counter, SMN2 splice up)
Fc1ccc(-c2csc(NC3=NCCC3)n2)cc1	FLuc modulator inconclusive
O=C(NCC(O)c1ccccc1)c1cccs1 (configuration not stated)	NPC1 promoter act 2.51µM, FLuc modulator 16.9µM, Rab9 promoter act inconclusive (no result: Luc counter, SMN2 splice up)
COc1cc(-c2nnn(CC(=O)N3CCOCC3)n2)cc(OC)c1OC	none
